Pf growth 48h: Primary qHTS for delayed death inhibitors of the malarial parasite plastid, 48 hour incubation; AID 504832, 2011; Potency, µM (series often up to 28.7 µM), inactives show at the highest dose activity change, negative = inhibition, usual class: inhibitors; 310,000 tested, 5.9% active; P. falciparum luciferase growth in erythrocytes, 48 h; also: potency is read from the fitted curve at half-maximal effect
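In quantitative HTS format, infected erythrocytes bearing luciferase-reporter parasites were treated for a single generation at 37 C. Luminescence after adding detection reagent served as the growth measure.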
HCMV inh: qHTS Assay for inhibitors of the human cytomegalovirus (HCMV) | HFF cells, HCMV-luciferase reporter, 72 h; stronger effect = lower value | activity change, negative = inhibition, % at 57.5 µM | 410,000 tested, 4.5% active | AID 1259415, 2018; in the data active = activity change below about -60%; inconclusive = no clear call, values can overlap the other calls; inactive = above about -39%
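Inhibition of viral replication was scored as loss of reporter luminescence in HFFs infected with HCMV-luciferase (MOI 1 PFU/cell) for 72 h; compounds tested at 2 doses, normalized to buffer and Salinomycin controls.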
Pf growth 96h: Primary qHTS for delayed death inhibitors of the malarial parasite plastid, 96 hour incubation; P. falciparum luciferase reporter growth, 96 h; Potency, µM (titrated, usually from 28.7 µM), for inactives: at the top dose activity change, negative = inhibition, actives largely listed as inhibitors; 320,000 tested, 6.9% active; AID 504834, 2011; also: potency is read from the fitted curve at half-maximal effect
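Parasite growth measured via integrated firefly luciferase reporter in P. falciparum. Infected erythrocytes at 2% hematocrit, 0.05% parasitemia final were treated 96 hours at 37 C under 5% CO2, and luminescence was read.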
HCV inhibitor: qHTS Assay for Inhibitors of Hepatitis C Virus (HCV); Huh7.5.1 HCVcc-Cre infection, luciferase reporter, 44 h; Potency, µM (titrated, usually from 41.8 µM), inactives show at the highest dose activity change, negative = inhibition, usual class: inhibitors; 340,000 tested, 3.4% active; also: potency is read from the fitted curve at half-maximal effect
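Luciferase read-out (15 sec integration) after a 15 min room-temperature substrate step quantifies HCVcc-Cre infection. Cells, 1,000 per well, had compound added 4 h post-plating, then virus at ~0.5 moi, and were cultured 44 h.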
* marks the source's active call; other numbers are inactive results; [ ] = remark or other dose. Compounds with a hit are over-represented: about 13% of the library has one in this group of screens. Unless noted, calls follow the shape of the dose curve; as a rule, active = well fitted inhibition curve with a large enough effect; inconclusive = small, poorly fitted or top-dose-only effect, or another doubt; inactive = no such curve, though single readings can be large or run the other way. % is scaled to controls: 0 for no effect and ±100 for the full control effect.

Results for Cc1ccccc1CN(C)CC(=O)Nc1ccccc1-c1ccccc1 ?
Pf growth 48h: inconclusive; HCMV inh: inconclusive; Pf growth 96h: 9.28µM*; HCV inhibitor: inconclusive

Results for COc1ccccc1N1CCN(C(=O)c2ccc(-c3ccc(Cl)cc3)o2)CC1 ?
Pf growth 48h: inconclusive; HCMV inh: -11.7; Pf growth 96h: 11.7µM*; HCV inhibitor: 3.16µM*

What do the screens show for `COc1ccc(-c2cc(C(=O)N3CCN(c4ncccn4)CC3)c3ccccc3n2)c(OC)c1`?
Pf growth 48h: inconclusive; HCMV inh: 16.6; Pf growth 96h: 1.85µM*; HCV inhibitor: inconclusive

Results for CCCCCCCCC(=O)N/N=C(\C)c1ccc(O)cc1O ?
Pf growth 48h: -16.6%; HCMV inh: -39.8; Pf growth 96h: inconclusive; HCV inhibitor: inconclusive

How did Cc1ccccc1-c1nnc(CN2CCN(c3cccc(C)c3C)CC2)o1 do in these assays?
HCMV inh: -5.4

How did Cc1cccc(C)c1NS(=O)(=O)c1ccc(NC(=O)c2ccc(Cl)c([N+](=O)[O-])c2)cc1 do in these assays?
Pf growth 48h: 6.3%; HCMV inh: -65.7*; Pf growth 96h: -0.1%; HCV inhibitor: 7.08µM*

Results for CCOC(=O)C(C)N1C(=O)S/C(=C/c2cc(C)n(-c3ccncc3)c2C)C1=O (centres undefined) ?
Pf growth 48h: inconclusive; HCMV inh: -12.2; Pf growth 96h: 13.1µM*; HCV inhibitor: 10µM*

What do the screens show for `Cc1cccc(NC(=O)c2ccccc2Br)n1`?
HCMV inh: 19.7; Pf growth 96h: 11.7µM*; HCV inhibitor: 4.9%

What do the screens show for `CC(C)c1ccccc1-n1c(SCC(=O)c2ccc3c(c2)NC(=O)CO3)nc2ccccc2c1=O`?
Pf growth 48h: -62.6%; HCMV inh: -30.4; Pf growth 96h: inconclusive; HCV inhibitor: 12.6µM*

What do the screens show for `O=C(NC(=S)Nc1ccccc1O)c1ccc(-c2ccc(Cl)cc2)o1`?
Pf growth 48h: 7.2%; HCMV inh: -3.2; Pf growth 96h: 0.0%; HCV inhibitor: 8.2%

Results for CC(C)NC(=O)CC1Nc2c3ccccc3nc(=S)n2C1=O (centres undefined) ?
Pf growth 48h: 37.3%; HCMV inh: -12.6; Pf growth 96h: 82.5%; HCV inhibitor: 16.3%

What do the screens show for `CC(NNC(=O)c1ccccc1)c1ccccc1` (centres undefined)?
Pf growth 48h: 84.9%; Pf growth 96h: 94.4%

Results for Cc1ccc(S(=O)(=O)c2c(C(=O)c3ccccc3)cnc3cc4c(cc23)OCCO4)cc1 ?
Pf growth 48h: inconclusive; HCMV inh: -99.2*; Pf growth 96h: inconclusive; HCV inhibitor: -3.2%

Results for Cc1ccc(N(CCCCN2C(=O)c3ccccc3C2=O)C(=O)c2ccc(Cl)s2)cc1 ?
Pf growth 48h: 17.1%; HCMV inh: -62.5*; Pf growth 96h: -19.6%; HCV inhibitor: inconclusive

How did Cc1ccc(CSc2ccc3nnc(CCNS(=O)(=O)c4ccc(C)cc4)n3n2)cc1 do in these assays?
HCMV inh: -3.3

Results for COc1ccc(-n2cc(CN3CCC(OC)CC3)c(-c3cccc(F)c3)n2)cc1 ?
Pf growth 48h: 10.4µM*; HCMV inh: 7.0; Pf growth 96h: 24.8%; HCV inhibitor: 2.6%

How did O=C(CNS(=O)(=O)c1ccc(Br)cc1)N1CCN(c2ccc(F)cc2)CC1 do in these assays?
Pf growth 48h: inconclusive; HCMV inh: -31.0; Pf growth 96h: 13.1µM*; HCV inhibitor: inconclusive

How did O=C(Cn1ncc2c(=O)oc3ccccc3c21)N1CCC(N2CCCCC2)CC1 do in these assays?
Pf growth 48h: 16.8%; HCMV inh: 4.2; Pf growth 96h: 11.7µM*; HCV inhibitor: -3.6%

Results for CCc1cccc(NC(=O)c2ccc3c(c2)c(C)c(C)n3Cc2ccc(F)cc2)c1 ?
HCMV inh: 0.0

How did CCOc1ccccc1NC(=O)C1CCN(S(=O)(=O)c2cccc3nonc23)CC1 do in these assays?
HCMV inh: 10.2

Results for COc1ccc(OC)c(CNC(=O)c2cc3c(-c4ccc(OC)c(OC)c4)nn(C)c3s2)c1 ?
HCMV inh: -8.5

Results for COc1cccc(CNC(=O)c2cc(-c3cccs3)nc3ccccc23)c1 ?
HCMV inh: 13.6

How did Cc1cc(C)cc(NC(=O)Cc2c(C(=O)O)c(C)cn2C)c1 do in these assays?
HCMV inh: 3.5

Results for N#CC(CO)(Cc1ccc(OC(F)F)cc1)c1nc2ccccc2[nH]1 (centres undefined) ?
Pf growth 48h: -21.4%; HCMV inh: -2.5; Pf growth 96h: inconclusive; HCV inhibitor: inconclusive

What do the screens show for `Cc1cccc(C(=O)N[C@H](C(=O)Nc2nc(C)cs2)C(C)C)c1`?
Pf growth 48h: -22.1%; HCMV inh: 46.5; Pf growth 96h: -12.5%; HCV inhibitor: -4.0%

How did CCOC(=O)N1CCN(C(=O)c2cc3c(s2)-c2ccc(Cl)cc2S(=O)(=O)C3)CC1 do in these assays?
Pf growth 48h: 35.5%; HCMV inh: -62.0*; Pf growth 96h: -20.9%; HCV inhibitor: -9.1%

How did N#Cc1ccc(-c2cccnc2)nc1SCc1ccc(Cl)cc1Cl do in these assays?
Pf growth 48h: inconclusive; HCMV inh: -21.1; Pf growth 96h: inconclusive; HCV inhibitor: -29.0%

What do the screens show for `Cc1c(C(=O)N2CCCCC2)nnn1-c1nonc1N`?
Pf growth 48h: -0.8%; HCMV inh: -62.0*; Pf growth 96h: -40.3%; HCV inhibitor: -14.5%

What do the screens show for `NC1(N2SC(S)=C3CCCC=C32)CCCCC1`?
HCMV inh: -23.8

Results for COc1cc(OC)c2c(-c3cccc(-c4cccc(C)c4)c3)cc(=O)oc2c1 ?
HCMV inh: -34.9; HCV inhibitor: 4.47µM*

What do the screens show for `CCOc1cc(C=O)ccc1O`?
HCMV inh: 20.4; HCV inhibitor: 11.6%

How did N=c1ncn(C2OC(CO)C(O)C2O)c2nc(Br)[nH]c12 (centres undefined) do in these assays?
HCMV inh: 15.4

What do the screens show for `COc1ccccc1CNC(=O)c1cnc(N(C)C)nc1`?
HCMV inh: 0.2

Results for N#C[C@@H](c1ccccc1)C1CCN(S(=O)(=O)CCCCl)CC1 ?
HCMV inh: -2.5

What do the screens show for `COc1ccc(-c2cc(C(=O)NNC(=O)c3csc(N4CCOCC4)n3)c3ccccc3n2)cc1OC`?
Pf growth 48h: inconclusive; HCMV inh: -11.8; Pf growth 96h: 13.1µM*; HCV inhibitor: 10µM*

Results for Cc1cc(C)n(C(=O)CCC(=O)NCc2ccccc2)n1 ?
Pf growth 48h: -6.3%; HCMV inh: 10.3; Pf growth 96h: 8.2%; HCV inhibitor: 16.3%

How did CCCN(CCC)CC(O)CN(c1ccccc1)S(=O)(=O)c1ccc(C)cc1 (centres undefined) do in these assays?
HCMV inh: -27.6; Pf growth 96h: inconclusive; HCV inhibitor: -5.8%

Screens (PubChem BioAssay)
